# From the supplement of paper PMC3545927
# This is one part of the list. How many sequences the whole screen found active is unknown.
# Target: furin, P09958
# Assay: furin cleavage Z-score vs untreated control; higher = more cleavage, active = 3.5 or more, inactive = 1 or less, 8 variable residues between constant flanks
# Procedure, shortened: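 Purified furin cleaved 8-mer peptides that were fused to a cDNA oligonucleotide and held on magnetic beads by their N-terminus. Each 0.01 ml reaction used a 1:10 enzyme:substrate ratio in 50 mM HEPES pH 7.5 with CaCl2 and NaCl and ran 7.5, 15 or 30 min. Released DNA was adapter-tagged by PCR and sequenced, and read counts gave abundance. The cleavage Z-score came from log counts against furin-free reactions, lowess-adjusted and scaled by median absolute deviation.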
# Chain of furin, P09958 (P09958 whole entry): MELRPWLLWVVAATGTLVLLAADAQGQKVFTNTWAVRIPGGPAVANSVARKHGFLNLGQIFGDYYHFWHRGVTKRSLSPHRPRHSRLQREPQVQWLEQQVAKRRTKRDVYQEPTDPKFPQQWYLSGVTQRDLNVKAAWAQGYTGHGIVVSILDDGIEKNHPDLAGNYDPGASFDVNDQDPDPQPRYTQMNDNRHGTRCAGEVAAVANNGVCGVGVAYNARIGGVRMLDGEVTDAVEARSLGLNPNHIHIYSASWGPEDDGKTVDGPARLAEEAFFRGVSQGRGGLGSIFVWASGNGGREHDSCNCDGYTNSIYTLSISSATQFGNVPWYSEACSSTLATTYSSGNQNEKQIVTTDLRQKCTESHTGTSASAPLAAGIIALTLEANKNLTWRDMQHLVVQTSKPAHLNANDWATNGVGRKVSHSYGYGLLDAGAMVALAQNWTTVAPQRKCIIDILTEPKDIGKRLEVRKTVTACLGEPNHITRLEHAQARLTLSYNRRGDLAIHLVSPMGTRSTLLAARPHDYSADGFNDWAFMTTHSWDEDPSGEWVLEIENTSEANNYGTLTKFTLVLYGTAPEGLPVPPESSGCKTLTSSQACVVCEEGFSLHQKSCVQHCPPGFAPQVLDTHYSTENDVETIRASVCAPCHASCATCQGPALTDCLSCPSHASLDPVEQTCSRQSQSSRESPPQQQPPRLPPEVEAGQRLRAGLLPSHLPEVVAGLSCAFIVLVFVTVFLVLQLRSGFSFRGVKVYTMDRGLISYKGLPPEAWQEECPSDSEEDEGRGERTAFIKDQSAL
Sequence,furin cleavage Z-score (7.5 min),furin cleavage Z-score (15 min),furin cleavage Z-score (30 min)
CAVVCCSMSCAGNASASA [HC2100],-1.04 (inactive),-1.97 (inactive),-0.294 (inactive)
CANDARRTRSAGNASASA [FS-693],6.7 (active),7.77 (active),7.39 (active)
CAKSPRRTRSAGNASASA [FS-1351],5.21 (active),4.36 (active),2.84
CAESTTPCSGAGNASASA [HC1977],-0.591 (inactive),0.488 (inactive),-0.368 (inactive)
CAGTTDRSGAAGNASASA [HC419],1,2.15,-0.141 (inactive)
CALPYIEQGMAGNASASA [HC1018],-0.393 (inactive),-0.653 (inactive),2.95
CALRLRKGRSAGNASASA [FS-613],2.52,2.83,0.738 (inactive)
CALRSRSGRSAGNASASA [FS-57],4.75 (active),5.58 (active),4.32 (active)
CAQQHRQGRSAGNASASA [FS-1391],6.09 (active),6.71 (active),6.63 (active)
CAEQGRQGRSAGNASASA [FS-416],-1.07 (inactive),-0.0349 (inactive),0.708 (inactive)
CALRSRWGRSAGNASASA [FS-1370],6.03 (active),5.71 (active),6.06 (active)
CAQRERSGRSAGNASASA [FS-1057],4.28 (active),6.49 (active),6.16 (active)
CAQDPRSGRSAGNASASA [FS-846],0.797 (inactive),-0.812 (inactive),-0.37 (inactive)
CATNSRGENCAGNASASA [HC1504],0.0549 (inactive),0.267 (inactive),0.425 (inactive)
CATTPCSGSAAGNASASA [HC1923],0.77 (inactive),-1.08 (inactive),-0.465 (inactive)
CATGDFDSVIAGNASASA [HC883],-0.133 (inactive),-1.34 (inactive),-0.511 (inactive)
CANRGIGKRSAGNASASA [FS-65],7.18 (active),8.2 (active),7.79 (active)
CANLMRPKRSAGNASASA [FS-137],11.8 (active),11.3 (active),8.61 (active)
CAGSFRSLRSAGNASASA [FS-433],-0.832 (inactive),-0.397 (inactive),-0.333 (inactive)
CAKRRLQKRSAGNASASA [FS-1638],11.7 (active),9.73 (active),9.24 (active)
CAGSFRGKRSAGNASASA [FS-1206],11.1 (active),11.4 (active),8.01 (active)
CACQRGYKGVAGNASASA [HC1166],-1.45 (inactive),-3.75 (inactive),-2.51 (inactive)

Sequence,furin cleavage Z-score (7.5 min),furin cleavage Z-score (15 min),furin cleavage Z-score (30 min)
CAEWEVPCHRAGNASASA [HC2448],1.07,2.14,0.904 (inactive)
CAIGSVGLGKAGNASASA [HC1080],1.13,0.942 (inactive),-0.856 (inactive)
CAETPCSGSWAGNASASA [HC1832],-0.56 (inactive),-0.454 (inactive),-0.69 (inactive)
CAGINAVAYYAGNASASA [HC866],-0.468 (inactive),-1.09 (inactive),-1.09 (inactive)
CARSRKEVELAGNASASA [FS-2089],0.0687 (inactive),0.38 (inactive),-1.75 (inactive)
CARKRAQKRSAGNASASA [FS-1064],8.12 (active),9.12 (active),7.74 (active)
CACGGRGKRSAGNASASA [FS-14],8.41 (active),9.33 (active),7.54 (active)
CALKPRPKRSAGNASASA [FS-609],10.8 (active),12.3 (active),9.88 (active)
CALKRRGKRSAGNASASA [FS-350],12.2 (active),12.5 (active),8.44 (active)
CADELRGKRSAGNASASA [FS-754],-0.105 (inactive),0.269 (inactive),-1.01 (inactive)
CALRKYPKRSAGNASASA [FS-358],0.0194 (inactive),0.839 (inactive),1.49
CAEVPCHRDSAGNASASA [HC2391],0.533 (inactive),1.52,1.63
CAFVSLLAPGAGNASASA [HC360],-0.325 (inactive),-1.4 (inactive),-1.08 (inactive)
CAEVPCHDPSAGNASASA [HC2371],0.427 (inactive),1.64,0.537 (inactive)
CAEVPCHRYSAGNASASA [HC2389],0.533 (inactive),1.28,1.5
CADLMEECSQAGNASASA [HC1805],-0.946 (inactive),-0.224 (inactive),-0.925 (inactive)
CALKRMQKRSAGNASASA [FS-610],12.7 (active),13.3 (active),10.5 (active)
CAEALRQKRAAGNASASA [FS-227],6.68 (active),7.12 (active),5.04 (active)
CAEAMTRYSAAGNASASA [HC1541],-0.217 (inactive),0.448 (inactive),-0.963 (inactive)
CAHLVRQKRAAGNASASA [FS-1008],10.3 (active),10.1 (active),7.65 (active)
CATTPCSGPWAGNASASA [HC1919],-0.176 (inactive),1.46,0.343 (inactive)
